The source of these data is PubChem BioAssay (NCI).

Each structure is given as a SMILES string. The panel holds about 83,000 compounds, 20% with a hit somewhere; the sample as a whole holds those more often.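 Results are percent growth after 48 hours of single-concentration exposure. 100 means growth as in untreated cells, lower positive values show inhibition; negative values down to -100 show cell death.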 Calls of active or inactive are those of the source. The calls were made as follows: active = growth percent below 10; inactive = the rest.

The first test has as its system U251 CNS. As to the kind of experiment: NCI-60 one-dose screen, 48 h (100 = growth as untreated, 0 = no growth, -100 = all killed). Particulars: 10 µM unless noted.
For `CCN(CC)CCOc1ccc(-c2c(-c3ccccc3)c(=O)oc3ccccc23)cc1`, the growth is 85.5% (inactive). Same read-out and setting: with `COc1ccc2c(O)c(/C=C3\N=Nc4ccccc43)oc2c1C[C@@H]1CCNC[C@H]1F` the figure was 10.1% (inactive); with `COc1cc(OC)cc(C2=C3CC[C@@H]4[C@H](CC[C@]5(C)C(=O)CC[C@@H]45)C3=CC3C(O)c4cccnc4N4C(=O)COC234)c1` (some centres not stated), 93.8% (inactive); with `CC(=O)N1N=C(c2ccc(Nc3nc(Nc4ccc(Cl)cc4)nc(Nc4ccc(Cl)cc4)n3)cc2)CC1c1ccco1` (configuration not stated), 81.7% (inactive). Turning to `CCS/C(Nc1ccccc1)=C(\C#N)C(=O)N/N=C/c1ccc(Cl)cc1Cl`, the growth was 19.1% (inactive). Still for that read-out and setting: with `CCOC(=O)C(=Cc1cccc(Cl)c1)C(=O)OCC` the figure was 26.6% (inactive); with `CN[C@]12CC3(C=CC(=O)C=C3)O[C@@]1(Cc1ccc(OC)cc1)N(C)C(=O)N2`, 10.9% (inactive).

The subject of the next test is PC-3 prostate. The description is as above. The conditions noted are these: 10 µM unless noted.
For `Cn1cc(-c2csc(-c3ccc(Cl)cc3)n2)c2cccnc21`, the growth is -16.7% [100 µM] (active).

Consider `COc1cc(-c2nc(SCCC(C)C)nc(Nc3ccccc3Cl)c2C#N)cc(OC)c1OC`, for which the growth was 81.4% (inactive). Same read-out and setting: the value for `CCn1c(=S)[nH]c2c(=O)n(C)c(=O)n(C)c21` was 100% (inactive). On the same count and under the same terms, with `c1ccc(CNc2c3ccccc3nc3ccccc23)cc1` the figure was 37.2% (inactive); with `COCCn1c(-c2csc(-c3cn(C)c4ccc(OC)cc34)n2)cc2cccnc21`, 19.2% (inactive); with `CCOC(=O)CSc1ncnc2c1c(-c1ccccc1)c(-c1ccccc1)n2-c1ccc(C)cc1`, 51.9% (inactive). Still for that read-out and setting: the value for `COc1cc2oc(-c3cccc(NC(=O)c4cccc(Br)c4)c3)cc(=O)c2c(OC)c1OC` was 34.6% (inactive); that for `Cc1ccc(Cl)cc1Nc1nc(C(F)(F)F)ccc1C(=O)N/N=C/c1cccnc1` was 32.4% (inactive); that for `Cn1c(=O)c2c(nc(NC3=NS(=O)(=O)c4ccccc43)n2CC(=O)N2CCc3ccccc32)n(C)c1=O` was 104% (inactive). For `Cc1cccc(Cl)c1NC(=O)c1ccc2nc(NC(=O)NCCN(C)C)sc2c1`, the growth was 62.2% (inactive). Regarding `CCOC(=O)c1c(C)nc2c(c1N)CC(=O)N2Cc1cc(F)cc(Cl)c1`, the growth is 77.9% (inactive). Same read-out and setting: the value for `COC(C(=O)[C@@H](O)[C@@H](C)O)[C@@H]1Cc2cc3cc(O[C@H]4C[C@@H](O[C@H]5C[C@@H](O)[C@H](O)C(C)O5)[C@H](O)C(C)O4)cc(O)c3c(O)c2C(=O)[C@H]1O[C@H]1C[C@@H](O[C@H]2C[C@@H](O[C@H]3C[C@@H](OC)[C@H](O)C(C)O3)[C@@H](O)C(C)O2)[C@H](O)C(C)O1` (some centres not stated) was 42.5% (inactive); that for `CN([O-])c1nc(N(C)[O-])nc(N2CCOCC2)n1.CN([O-])c1nc(N(C)[OH2+])nc(N2CCOCC2)n1.[Fe+3]` was 65.9% [100 µM] (inactive). As to `CCOP(=O)(OCC)c1nc(-c2ccccc2)oc1NCc1cccnc1`, the growth is 101% (inactive). In the case of `CCn1c(SCC(=O)c2ccc(Br)cc2)nnc1-c1ccncc1`, the growth is 102% (inactive). On the same count and under the same terms, with `CCCCNc1ccc(C#N)c(OCCN(CC)CC)c1` the figure was 93.1% (inactive). The same measure, in the same setting: with `N#Cc1c(-c2ccc(Cl)cc2)nc(NN=Cc2cccc(O)c2)nc1N1CCOCC1` the figure was 63.8% (inactive); with `CS(=O)(=O)Nc1cc(-c2ccc3ncnc(Nc4c(Cl)ccc5c4OCO5)c3c2)cnc1Cl`, 2.75% (active). Still for that read-out and setting: with `Fc1cccc(CNc2c3ccccc3nc3ccccc23)c1F` the figure was 57.1% (inactive); with `COC(=O)CNC(=O)[C@H](Cc1ccccc1)NCc1ccncc1`, 87.2% (inactive). On to `O=C(NCCCN1CCOCC1)c1cccc(N2C(=O)/C(=C/c3ccc(F)cc3)SC2=S)c1`, for which the growth is 75.3% (inactive). As to `O=[N+]([O-])/C(=C/C=C/c1ccccc1)c1ccccc1`, the growth was 43.6% (inactive). Still for that read-out and setting: the value for `Cn1cc(-c2csc(-c3c[nH]c4ccc(Br)cc34)n2)c2cnccc21` was -79.5% (active); that for `C=C(C)[C@@H]1CC[C@]2(C(=O)N3CCN(C)CC3)CC[C@]3(C)[C@H](CC[C@@H]4[C@@]5(C)CC(=C/c6ccncc6)/C(=N/O)C(C)(C)[C@@H]5CC[C@]43C)[C@@H]12` was 44.8% (inactive). As for `COc1cc(N2C(=O)[C@H](O)C2c2ccc(SC)cc2)cc(OC)c1OC` (some centres not stated), the growth is 22.4% (inactive). On to `CCCCC(=O)c1ccco1`, for which the growth is 85.8% (inactive). Consider `C=C(C)[C@@H]1CC[C@]2(C)[C@H](CC=C3[C@@H]4[C@H](C)[C@@H](C)CC[C@]4(CO)CC[C@]32C)[C@@]1(C)CCCN`, for which the growth is 11% (inactive).

Turning to `COc1ccc2[nH]cc(-c3nc(-c4c[nH]c5ccncc45)cs3)c2c1`, the growth was 42.4% (inactive). Turning to `Oc1ccc(CN2CCC(N3CCCCC3)CC2)c2cccnc12`, the growth is 17.9% (inactive).

As for `CC(C)(C)c1cc(-c2nc3ccc(N4CCN(S(C)(=O)=O)CC4)cc3[nH]2)cc(C(C)(C)C)c1O`, the growth was 91.7% (inactive). On the same count and under the same terms, the value for `COc1ccc2c(c1)c(-c1noc(C(=O)c3cn(C)c4ccc(Br)cc34)n1)cn2C` was 95.3% (inactive). Same read-out and setting: the value for `C[C@H](NC(=O)[C@@H](C)N)[C@H](Oc1ccc2c(cnn2-c2ccc(F)cc2)c1)c1ccc2c(c1)OCCO2` was 44% (inactive); that for `C=C(C)[C@@H]1CC[C@]2(C(=O)O)CC[C@]3(C)[C@H](CC[C@@H]4[C@@]5(C)C[C@@H](Cc6cn(CCO[C@@H]7O[C@H](COC(C)=O)[C@H](OC(C)=O)[C@H](OC(C)=O)[C@H]7OC(C)=O)nn6)[C@H](O)C(C)(C)[C@@H]5CC[C@]43C)[C@@H]12` was 54.9% (inactive); that for `CCN(CC)CCOc1ccc(-c2c(-c3ccccc3)c(=O)oc3ccccc23)cc1` was 64.9% (inactive). Turning to `COc1ccc2c(O)c(/C=C3\N=Nc4ccccc43)oc2c1C[C@@H]1CCNC[C@H]1F`, the growth is 68.3% (inactive). On the same count and under the same terms, with `COc1cc(OC)cc(C2=C3CC[C@@H]4[C@H](CC[C@]5(C)C(=O)CC[C@@H]45)C3=CC3C(O)c4cccnc4N4C(=O)COC234)c1` (some centres not stated) the figure was 94.7% (inactive); with `CC(=O)N1N=C(c2ccc(Nc3nc(Nc4ccc(Cl)cc4)nc(Nc4ccc(Cl)cc4)n3)cc2)CC1c1ccco1` (configuration not stated), 87.6% (inactive); with `CCS/C(Nc1ccccc1)=C(\C#N)C(=O)N/N=C/c1ccc(Cl)cc1Cl`, 31.5% (inactive). For the molecule `CCOC(=O)C(=Cc1cccc(Cl)c1)C(=O)OCC`, the growth is 25.2% (inactive). The same measure, in the same setting: with `CN[C@]12CC3(C=CC(=O)C=C3)O[C@@]1(Cc1ccc(OC)cc1)N(C)C(=O)N2` the figure was 27.6% (inactive).
